# Reference: publication PMC7819943, “Rice protein-binding microarrays: a tool to detect cis-acting elements near promoter regions in rice”
# Over roughly 68,000 sequences, “fluorescence intensity (a.u.)” has its median near 9,100; the highest 2% begin near 16,000. The list comes from a sample in which the highest values are over-represented; it also holds similar and randomly drawn sequences.
# Target: OsWRKY34 (Oryza sativa, UniProt Q0JBA9 1-250)
# Assay: protein-binding microarray (RPBM); PBS, 2% BSA, 51.3 ng/ul salmon testes DNA, 50 uM zinc acetate, 200 nM TF, 25 C, 1 h; high values mean tight binding
# Conditions: protein: recombinant; tags: N-terminal polyhistidine and DsRed monomer fusion (pET32a); label: CyDye5-dUTP incorporated in the synthesized complementary strand; 3' TTTTT single-stranded linker to array surface; dsDNA, one strand shown
# Outline: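 For the binding signal, per-feature fluorescence intensity was read in arbitrary units on an Axon 4000B scanner. Before scanning, a 2% BSA-blocked custom Agilent array made double-stranded with Cy5-dUTP was washed after 1 h at 25 °C with 200 nM protein and 50 µM zinc acetate. The proteins were Ni–NTA-purified transcription factors with N-terminal polyhistidine and DsRed fusions, expressed in E. coli BL21-CodonPlus.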
# Chain of OsWRKY34 (Q0JBA9 entry or part of it): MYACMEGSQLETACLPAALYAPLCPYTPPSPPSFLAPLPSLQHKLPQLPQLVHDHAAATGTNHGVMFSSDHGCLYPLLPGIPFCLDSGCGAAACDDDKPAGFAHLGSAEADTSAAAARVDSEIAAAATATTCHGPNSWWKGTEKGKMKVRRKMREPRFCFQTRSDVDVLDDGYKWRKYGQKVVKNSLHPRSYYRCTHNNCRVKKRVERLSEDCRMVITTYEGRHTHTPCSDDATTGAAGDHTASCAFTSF
row,Sequence,binding signal
1,TGTGTTGGATCGGTTGGACGCGCTCACTCGGTTTGGTTTGCGGAGTCACCTAGTGCAG,9730 fluorescence intensity (a.u.)
2,GGAGGTGGGGAGGGGAGGAGAGGGGAAGAAGGAAGAAAAACGGAGTCACCTAGTGCAG,13300 fluorescence intensity (a.u.)
3,CTTTTTAATCAACGTTTGACCATTCGTCTTATTCAATTTTCGGAGTCACCTAGTGCAG,10900 fluorescence intensity (a.u.)
4,AATGTGACCAAGCCAACTTAACTTATTATACTTCTTAGTTCGGAGTCACCTAGTGCAG,8680 fluorescence intensity (a.u.)
5,AAGATCTCCCAGGCCTCGTGTTTTACGTCAACTGGTTGTACGGAGTCACCTAGTGCAG,8270 fluorescence intensity (a.u.)
6,GAATTGATCTCATGCATGCCAACCCTTCTAGCAATCTATCCGGAGTCACCTAGTGCAG,9310 fluorescence intensity (a.u.)
7,TTGTTTCTGTTCATTTTTCTCTATAGTACTTGCTAGGTGACGGAGTCACCTAGTGCAG,11500 fluorescence intensity (a.u.)
8,GGTGAGCTCTCTTTAATGCATATACACAGCAGCCTATTGCCGGAGTCACCTAGTGCAG,8440 fluorescence intensity (a.u.)
9,TTTTCCAAACTTCCAACTTTCTATCACATCAAACCTTTCACGGAGTCACCTAGTGCAG,8100 fluorescence intensity (a.u.)
10,GTGTATTCTACTTAGTAATTTACTTGGCTTGAATTTTTTTCGGAGTCACCTAGTGCAG,28900 fluorescence intensity (a.u.)
11,GGTTTTGCGGTTGAGCGAAACGACCCAATGGGAATCAAGACGGAGTCACCTAGTGCAG,60000 fluorescence intensity (a.u.)
12,TATCATTATGTCCGAACGGTATACCTTCTTGTATCATTTCCGGAGTCACCTAGTGCAG,11200 fluorescence intensity (a.u.)
13,CTCTCTCTGTTTCGGCCTCTCATACTCACTCCTCGGCTTCCGGAGTCACCTAGTGCAG,11100 fluorescence intensity (a.u.)
14,GGTTAGGTGGCATTTGAATTTAAAACGTATATGTGGACTCCGGAGTCACCTAGTGCAG,13900 fluorescence intensity (a.u.)
15,TGAGAAAGAGAGAGAGAGGGAGATGGCTGGGGAGACGGGGCGGAGTCACCTAGTGCAG,9660 fluorescence intensity (a.u.)
16,ATTAGTTTTTTTTTCTATATTTAATACTCCATGCATATGTCGGAGTCACCTAGTGCAG,9200 fluorescence intensity (a.u.)
17,CAAACAGAGCACACCTTTTTCCAGGACATTTGTCAATATTCGGAGTCACCTAGTGCAG,9180 fluorescence intensity (a.u.)
18,ATACTCCCTCCGTTTCAAAATGTTTGACACCGTTGACTTTCGGAGTCACCTAGTGCAG,12500 fluorescence intensity (a.u.)
19,TTTGTGTAACCGATATGTGGGCCCCACATATTTTATTATTCGGAGTCACCTAGTGCAG,9030 fluorescence intensity (a.u.)
20,GAAAATATCTGAAAGATACCGTTTGTCGTACTCCTTTTCTCGGAGTCACCTAGTGCAG,9000 fluorescence intensity (a.u.)
21,ACGTAGGAAGGTGGAAGCGGTTTCTTGGGGTTTGGATATGCGGAGTCACCTAGTGCAG,11000 fluorescence intensity (a.u.)

row,Sequence,binding signal
1,CCTCCGTCCCTAAATATTCGACGCCGTTGACTTTTTTAAACGGAGTCACCTAGTGCAG,21700 fluorescence intensity (a.u.)
2,GCAATTGTTCAATATTTTTTTGTGTGTATGTGTTTTTTTTCGGAGTCACCTAGTGCAG,18200 fluorescence intensity (a.u.)
3,TTCTCTTTTTCTTTTTATTTTTTCGTTCTCGTCGCCGCCGCGGAGTCACCTAGTGCAG,8330 fluorescence intensity (a.u.)
4,AGAGATGCGTGTGTAGGCGGCGGGGAGGGGAGGGCTGTGACGGAGTCACCTAGTGCAG,17700 fluorescence intensity (a.u.)
5,TTAATGTATGACGCCGTTGACTTTTTAATAAACGTTTGACCGGAGTCACCTAGTGCAG,40900 fluorescence intensity (a.u.)
6,ATTTATTAGTTTGATCCCTCTTTTATCACCATGTATTGCCCGGAGTCACCTAGTGCAG,8570 fluorescence intensity (a.u.)
7,TAGCTATTGCTCGCTGGCCTACCATTAATTAGTATACTGTCGGAGTCACCTAGTGCAG,8800 fluorescence intensity (a.u.)
8,TCCACCATTGACCAATGCCACGTCCTGCCAAATCCTCCTCCGGAGTCACCTAGTGCAG,10700 fluorescence intensity (a.u.)
9,CTCGCCATCTCTGCCGCCGGTCCGCCGCCTCGCTCGCTCGCGGAGTCACCTAGTGCAG,9470 fluorescence intensity (a.u.)
10,ATACCGCCTATTTGCCACTCGTTTTTCTTCTCTTGGGCCGCGGAGTCACCTAGTGCAG,18700 fluorescence intensity (a.u.)
11,TACTCCCTCCGTATTTTAATGTATGACGCCGTTGACTTTTCGGAGTCACCTAGTGCAG,13900 fluorescence intensity (a.u.)
12,GCAACCAACATCCCGGCGGCGAGCTCGTACGTACCAAATCCGGAGTCACCTAGTGCAG,10800 fluorescence intensity (a.u.)
13,TGAGAAGCACCGCTCTCTCCTGCACCCGTCTCACGTGCACCGGAGTCACCTAGTGCAG,8300 fluorescence intensity (a.u.)
14,CGTACTATAATTTTGTCATTCCTGTTGAAATTTTATAATTCGGAGTCACCTAGTGCAG,9340 fluorescence intensity (a.u.)
15,AAGCGATCGGGGCGGCGGAGGAGGTGGGTGGGAGGGAGGGCGGAGTCACCTAGTGCAG,30200 fluorescence intensity (a.u.)
16,TCTGCTTTTATTCATCGGTTTCATTAATTGTTTCTGTTACCGGAGTCACCTAGTGCAG,17200 fluorescence intensity (a.u.)
17,CGGTGTTGGGATCGGGTTTGGAGGTGGTAAGGGTGGTGGTCGGAGTCACCTAGTGCAG,10600 fluorescence intensity (a.u.)
18,ATATGGCATTGTTTCTGTGTTATTCAGGCGCACCTTTAAACGGAGTCACCTAGTGCAG,10100 fluorescence intensity (a.u.)
19,AATTTTTTTTCAGCTGATCGCCACTTTATTCTTTTCATACCGGAGTCACCTAGTGCAG,10200 fluorescence intensity (a.u.)
20,TTCACCACCACCGCCACGGCCTCTGCCTCTCGCTCTCTCTCGGAGTCACCTAGTGCAG,10200 fluorescence intensity (a.u.)
21,GCTACACCGCACCCACCACAGCCAGACTTGAACTTGTTGACGGAGTCACCTAGTGCAG,8950 fluorescence intensity (a.u.)
